GLD-1 TGE inh: GLD-1/TGE RNA complex disruptors, primary screen, biochemical, fluorescence polarization; inhibition, % at 5.96 µM; AID 2280, 2010; purified GLD-1 + fluorescein TGE RNA; 0.44% of 320,000 active;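 active = percent inhibition above a per-plate cutoff, the plate mean of test compounds plus 3 SD, cut at about 30% in these data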;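 note: 0% = DMSO wells with GLD-1 and probe and 100% = wells lacking GLD-1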
MCL1-BIM inh: inhibitors of MCL1 binding to BIM-BH3, primary screen, biochemical, fluorescence polarization; Induced myeloid leukemia cell differentiation protein Mcl-1 (Homo sapiens), Q07820; GST-MCL1 / FITC-Bim-BH3 fluorescence polarization; inhibition, % at 10.9 µM; 0.68% of 320,000 active; AID 2057, 2009;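 active = inhibition above the mean inhibition of all tested compounds plus 3 SD, set per campaign, cut at about 40% in these data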;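 note: 0% = DMSO wells and 100% = unlabeled Bim-BH3 peptide control; higher means more loss of mP so more displacement of Bim peptide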
MEX-5 binding: MEX-5 zinc finger RNA-binding disruptors – biochemical, C. elegans, fluorescence polarization, MLPCN library, primary screen; Zinc finger protein mex-5 (Caenorhabditis elegans), Q9XUB2; MEX-5/FITC-TCR2 RNA binding; hits give low values; activity score (negative = inhibition of binding), % at 10 µM; 0.38% of 300,000 active; AID 1832, 2009;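 active = inhibition past about -25% in most replicates, and total fluorescence under double the plate's negative control median, limit read from the data; inconclusive = replicates evenly split on the limit, or fluorescence at least double controls; inactive = too little inhibition in most replicates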;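 note: 0% = DMSO and -100% = 5 µM competing unlabeled TCR2 RNA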
E coli Lon inh: inhibitors of E. coli Lon protease, primary screen, biochemical, fluorescence polarization. purified E. coli Lon protease. inhibition, % at 7.94 µM. 0.42% of 360,000 active. AID 602123, 2011; in the data active = inhibition above about 13%, passing the limit was not always enough;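 note: 0% = enzyme with probe and DMSO and 100% = no enzyme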
EBV gp42 inh: Epstein-Barr virus gp42 inhibitors, primary screen, biochemical, uHTS, fluorescence polarization. Glycoprotein 42 (Epstein-Barr virus (strain AG876)), Q1HVG2. Fluorescence polarization binding assay, mP read-out. inhibition, % (tested at 21.74 µM). 0.42% of 220,000 active; in the data active = inhibition above about 50%
Target sequence (Q1HVG2 whole entry, looked up): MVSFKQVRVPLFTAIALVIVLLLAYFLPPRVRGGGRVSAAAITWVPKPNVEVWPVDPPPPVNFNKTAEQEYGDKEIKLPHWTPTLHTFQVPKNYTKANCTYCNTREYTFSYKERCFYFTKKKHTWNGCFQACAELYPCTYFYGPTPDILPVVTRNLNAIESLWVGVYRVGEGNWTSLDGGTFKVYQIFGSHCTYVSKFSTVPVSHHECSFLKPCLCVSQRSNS
Bcl-xL primary: inhibitors of human Bcl-xL, primary screen, biochemical, fluorescence polarization, HTS | GST-Bcl-xL / FITC-Bim BH3 peptide fluorescence polarization | Bcl-2-like protein 1 (Homo sapiens), Q07817 | inhibition, % at 10.9 µM | 0.7% of 320,000 active;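 active = inhibition above the mean of all tested compounds plus 3 SD, cutoff set per campaign, cut at about 30% in these data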;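 note: 0% = DMSO wells and 100% = unlabeled Bim-BH3 peptide competitor; inhibitors lower millipolarization by displacing the labeled peptide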
Target sequence (Q07817 whole entry, looked up): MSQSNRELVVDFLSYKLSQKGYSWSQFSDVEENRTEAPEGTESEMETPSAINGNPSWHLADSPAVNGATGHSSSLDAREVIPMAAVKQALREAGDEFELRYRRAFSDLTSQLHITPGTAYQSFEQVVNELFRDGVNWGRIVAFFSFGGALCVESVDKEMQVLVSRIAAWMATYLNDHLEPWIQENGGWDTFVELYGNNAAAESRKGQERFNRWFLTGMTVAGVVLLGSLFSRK
An asterisk follows results filed as active; ? = inconclusive; · = not tested or not shown. Only some compounds are listed: those with a hit (about 1.5% of all), similar ones and a draw of the others.

SMILES | GLD-1 TGE inh | MCL1-BIM inh | MEX-5 binding | E coli Lon inh | EBV gp42 inh | Bcl-xL primary
CCC(=O)NCCn1ccc2ccccc21 | 0.4 | 3.2 | -2.6 | -5.4 | -1.4 | 1.8
CC(CCC(=O)NN)C1CCC2C3CCC4CC(O)CCC4(C)C3CCC12C (configuration not stated) | · | · | · | -1.1 | · | ·
Cc1ccccc1C(=O)Nc1ccnn1C1CCN(C(C)Cc2ccccc2F)CC1 (configuration not stated) | 3.7 | 42.0* | -15.2 | 3.1 | · | 39.0*
Oc1[nH]c2ccccc2c1N=NC(=S)N1CCOCC1 | -1.7 | 7.5 | -40.8* | -0.6 | -7.5 | 0.3
CC(=O)c1c(O)c(C)c(O)c2c1OC1=CC(=O)C(C(C)=O)C(=O)[C@@]12C (some centres not stated) | · | · | 3.7 | -26.3 | · | ·
Cc1ncc(CO)c(/C=N/NC(=O)c2cc(O)c(O)c(O)c2)c1O | · | · | -39.1* | · | -18.5 | ·
CC1=C(C(=O)NCc2ccccc2)C(c2ccc(C)o2)n2ncnc2N1 (configuration not stated) | 29.9 | 41.6* | 0.0 | -1.3 | -8.9 | 38.5*
COc1ccc(C(=O)Nc2nnc(CC(=O)N/N=C/c3ccc(O)cc3O)s2)cc1 | 43.4* | 4.4 | ? | -67.5 | · | 3.5
CCOC(=O)C1(C)CCCN(C(=O)c2ccc(C)c(F)c2)C1 (configuration not stated) | · | · | · | -2.2 | · | ·
O=S(=O)(NC(CO)Cc1ccccc1)c1ccc(Br)cc1F (configuration not stated) | · | · | · | -4.0 | · | ·
Nc1c(S(=O)(=O)O)cc(NC(=O)c2ccccc2)c2c1C(=O)c1ccccc1C2=O | 68.2* | 108.9* | -0.9 | 15.9 | · | 72.0*
CCCN1C(=O)/C(=C/c2ccc(C)o2)SC1=Nc1ccc(OC)cc1 | -3.0 | 8.0 | -71.6* | -12.6 | -47.4 | 2.5
COc1ccc(CCNc2c(C=O)c(=O)[nH]c3ccccc23)cc1OC | 5.3 | -1.9 | 1.5 | 2.8 | · | -0.2
CCOC(=O)C1=C(C)NC(=O)/C1=C\N(C)C | 21.2 | 30.7 | -3.2 | -2.5 | -10.4 | 37.8*
O=C(N/N=C/c1ccccc1Cl)c1nc2ccc([N+](=O)[O-])cc2c(=O)[nH]1 | -2.4 | 16.9 | -1.7 | -3.4 | 96.7* | 8.7
Cn1cnc(S(=O)(=O)Nc2ccccc2N2CCOCC2)c1 | 2.1 | 0.7 | -0.4 | 5.4 | 6.1 | -1.0
CC(C)(O)C(=O)NNC(=S)NCc1ccco1 | -1.6 | 6.5 | -32.3* | 1.3 | -11.8 | 2.2
COc1ccccc1CN=c1c([N+](=O)[O-])nn(-c2ccc3c(c2)OCCO3)n1O | 4.4 | -11.5 | 1.1 | -0.9 | -0.7 | -2.9
CCCC1=NCCn2cccc21 | 27.9 | 30.9 | -3.2 | 7.4 | -14.0 | 33.2*
CCOc1ccc(N2CC(C(=O)NCCc3ccc(F)cc3)CC2=O)cc1 (configuration not stated) | -4.9 | 7.0 | 0.5 | -10.1 | · | 3.0
O=C(O)c1cc(-c2ccc(/C=c3\sc4nc5ccc(Br)cc5n4c3=O)o2)ccc1Cl | -52.1 | -8.3 | -28.8* | · | · | -26.8
Cc1onc(-c2ccccc2)c1CNS(=O)(=O)c1cccc(Br)c1 | 6.2 | -3.6 | -2.8 | -4.7 | 7.9 | -1.6
COc1ccc(C2C(C(=O)c3ccco3)=C(O)C(=O)N2c2nnc(C)s2)cc1OC (configuration not stated) | 18.8 | 43.3* | -11.9 | 5.1 | · | 44.9*
CN(C)CCCn1c(=O)n(CCc2ccccc2)c(=O)c2c3c(sc21)CCCCC3 | 21.4 | 37.8 | 0.2 | -4.2 | -12.8 | 56.1*
COc1cccc(CNC(=O)c2ccc(S(=O)(=O)N3CCOCC3)cc2)c1 | · | · | · | 5.0 | · | ·
CCNc1nc2c(c(=O)[nH]c(=O)n2C)n1CC(C)C | 4.1 | -2.3 | 1.9 | 1.6 | 1.3 | 2.4
COc1ccc(N=C2S/C(=C\c3ccc(OCC(=O)O)cc3)C(=O)N2CCc2c[nH]c3ccccc23)cc1 | · | · | -2.4 | 0.1 | 84.4* | ·
CC(=O)c1ccc(N(CC(=O)NC2CCCC2)C(=O)CNC(=O)c2ccco2)cc1 | 5.0 | 5.5 | 2.0 | -8.6 | · | 6.8

Screening results deposited in PubChem BioAssay by several laboratories.
